In PubChem BioAssay (NCI) one finds growth inhibition data, which are given here for 38 compounds.

This is part of a sample that, as a whole, favours compounds with a hit. Of some 79,000 tested, about 15% had one in any assay. Activity calls are given as the source filed them. No stated cut-off is given here; in the data, active means growth inhibition above about 70%; inactive means the rest.

One test in a line: NCI Yeast Anticancer Drug Screen. Data for the wt1 strain (AID 149).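 Further: 0% = growth of vehicle-treated wt1 cultures.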 As to conditions: S. cerevisiae wt1 strain (SPY 50644) growth inhibition; at 1.2 µM; stronger effect = higher value. A digest of the protocol: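 Compounds are added to wt1 yeast cultures. Growth is then measured. Inhibition is expressed relative to vehicle-treated controls.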
Turning to `O=[N+]([O-])c1cc[n+]([O-])cc1`, the growth inhibition is -6% (inactive).

With `CC1(C)CC(=O)C(/C=N/c2nc(-c3ccccc3)cs2)=C(O)C1`, the growth inhibition was 2% (inactive).

Take `Nc1nc(N)c2nc(CNc3ccc(C(=O)NC(CCC(=O)O)C(=O)O)cc3F)cnc2n1` (stereo unspecified): the growth inhibition is 13% (inactive).

For `COC(=O)CC1(O)C(/C=C/c2ccccc2)C(C(=O)OC)C(=O)C(C(=O)OC)C1C(=O)OC` (stereo unspecified), the growth inhibition is 1% (inactive).

As for `CC(C)(C)c1ccc(NS(=O)(=O)c2ccc(N)cc2)cc1`, the growth inhibition is 1% (inactive).

As for `CCN(CC)CCNc1ccc([N+](=O)[O-])c2nc3ccccc3c(N)c12`, the growth inhibition was -10% (inactive).

Consider `CCCCN(CCCC)C(=O)/C=C/c1ccccc1`, for which the growth inhibition was 0% (inactive).

Turning to `O=c1[nH]c(-c2ccccc2)nc2c1sc1nc3ccccc3n12`, the growth inhibition is -24% (inactive).

Turning to `O=[N+]([O-])c1ccc2c(c1)/C(=N/N=C1c3ccccc3Cc3ccccc31)c1cc([N+](=O)[O-])cc([N+](=O)[O-])c1-2`, the growth inhibition is -19% (inactive).

Turning to `CC(C)C(C)/C=C\C(C)C1CCC2C3=CC=C4CC(O)CCC4(C)C3CCC21C` (stereo unspecified), the growth inhibition is 2% (inactive).

For `O=C1Nc2ccc(Br)cc2C1=Nc1ccc2c(c1)OCO2`, the growth inhibition was -12% (inactive).

Consider `CCCCOCn1c(=O)[nH]c(=O)c2cc(Br)ccc21`, for which the growth inhibition was -37% (inactive).

Consider `Cc1ccc(S/C(=C\C(=O)O)c2ccccc2)cc1`, for which the growth inhibition was -6% (inactive).

For `O=[N+]([O-])/C=C/c1cc(Cl)c(/C=C/[N+](=O)[O-])cc1Cl`, the growth inhibition is 25% (inactive).

As to `Cc1cc(S(=O)(=O)Nc2nnc3cnc4ccccc4n23)c(S)cc1Cl`, the growth inhibition is -1% (inactive).

As to `O=C(/C=C/c1cc(Cl)cc(Cl)c1O)c1cccc(O)c1`, the growth inhibition is 4% (inactive).

`NC1CCCCC1N.Nc1c(N=Nc2ccc(-c3ccc(N=Nc4cc(S(=O)(=O)[O-])c5ccccc5c4N)cc3)cc2)cc(S(=O)(=O)[O-])c2ccccc12.[OH3+].[OH3+].[Pt+4]`: the growth inhibition was 1% (inactive).

Consider `COC(=O)CCC(NC(=S)N/N=C(\C)c1ccccn1)C(=O)OC` (stereo unspecified), for which the growth inhibition is -10% (inactive).

With `NC(=O)C(=O)NNc1ccccc1`, the growth inhibition was 3% (inactive).

Regarding `COc1cc(C2SCC(=O)N2c2ccc(-c3ccc(-n4c(-c5ccccc5)nc5ccccc5c4=O)cc3)cc2)ccc1O` (stereo unspecified), the growth inhibition is -2% (inactive).

As for `COc1ccc(/C=C/c2sc3ccccc3[n+]2CCCCI)cc1OC`, the growth inhibition is -84% (inactive).

Take `Cc1c(C(C)C)cc(OCCO)cc1C(C)C`: the growth inhibition was -2% (inactive).

As to `Cc1cc(NCCCCCCCCNc2cc(C)nc3cc(N)ccc23)c2ccc(N)cc2n1`, the growth inhibition is -65% (inactive).

As to `C=C(Cl)COC(=O)Nc1cccc(Cl)c1`, the growth inhibition was -1% (inactive).

As for `CC(=O)OC1CC2C(C)(C)C(=O)C=C[C@]2(C)C2CCC3(C)C(=CCC3[C@H](CO)C[C@H](O)C(=O)C(C)(C)O)[C@]12C` (stereo partly specified), the growth inhibition is -26% (inactive).

In the case of `COc1ccc(/C=C/C(=O)c2ccccc2)cc1OC`, the growth inhibition is -2% (inactive).

In the case of `COc1c(O)c(C=O)c(Br)c(C=O)c1O`, the growth inhibition is 0% (inactive).

Take `O=[N+]([O-])c1cc(Cl)cnc1Br`: the growth inhibition is 1% (inactive).

As to `Cc1ccc2c(c1)C1(SC(C)C(=O)N1c1ccc(Cl)cc1)C(=O)N2` (stereo unspecified), the growth inhibition was 0% (inactive).

`COc1cc(CSc2ccc(O)cc2)cc(O)c1O`: the growth inhibition is 0% (inactive).

Consider `Cc1ccc2c3ccc4c(c3n(C)c2c1)C(=O)C=CC4=O`, for which the growth inhibition is -22% (inactive).

With `O=C(Nc1ccc(Cl)cc1)Nc1nnc2nc(C(C(=O)c3cccc([N+](=O)[O-])c3Cl)c3nc4nnc(NC(=O)Nc5ccc(Cl)cc5)n4[nH]c3=O)c(=O)[nH]n12`, the growth inhibition is 1% (inactive).

Regarding `O=C(O)C1CC(c2ccccc2)=NN1c1ccccc1` (stereo unspecified), the growth inhibition is -60% (inactive).

`CCCCc1ccc(-n2c(C)c(COC(=O)NC)c(COC(=O)NC)c2C)cc1`: the growth inhibition is -48% (inactive).

In the case of `CCC(=O)c1cc(C(=O)C(=S)SC)cc(C(=O)C(=S)SC)c1`, the growth inhibition is -2% (inactive).

On to `CCn1c(O)c(C=Nc2ccccc2)s/c1=N/Nc1nc(-c2ccccc2)cs1`, for which the growth inhibition is -87% (inactive).

`Cc1ccccc1N=C(NO)c1ccccc1`: the growth inhibition was 0% (inactive).

For `Cc1nc2ccccc2nc1NNc1ccccc1`, the growth inhibition was 4% (inactive).

Staying with this test, now noted: S. cerevisiae wt1 strain (SPY 50644) growth inhibition; at 3.7 µM; stronger effect = higher value.
Take `O=[N+]([O-])c1cc[n+]([O-])cc1`: the growth inhibition is -6% (inactive).

Regarding `CC1(C)CC(=O)C(/C=N/c2nc(-c3ccccc3)cs2)=C(O)C1`, the growth inhibition was 2% (inactive).

As to `Nc1nc(N)c2nc(CNc3ccc(C(=O)NC(CCC(=O)O)C(=O)O)cc3F)cnc2n1` (stereo unspecified), the growth inhibition was 12% (inactive).

`COC(=O)CC1(O)C(/C=C/c2ccccc2)C(C(=O)OC)C(=O)C(C(=O)OC)C1C(=O)OC` (stereo unspecified): the growth inhibition is 1% (inactive).

With `CC(C)(C)c1ccc(NS(=O)(=O)c2ccc(N)cc2)cc1`, the growth inhibition is 2% (inactive).

`CCN(CC)CCNc1ccc([N+](=O)[O-])c2nc3ccccc3c(N)c12`: the growth inhibition is -7% (inactive).

Regarding `CCCCN(CCCC)C(=O)/C=C/c1ccccc1`, the growth inhibition is 3% (inactive).

Take `O=c1[nH]c(-c2ccccc2)nc2c1sc1nc3ccccc3n12`: the growth inhibition was -25% (inactive).

Turning to `O=[N+]([O-])c1ccc2c(c1)/C(=N/N=C1c3ccccc3Cc3ccccc31)c1cc([N+](=O)[O-])cc([N+](=O)[O-])c1-2`, the growth inhibition is 21% (inactive).

Regarding `CC(C)C(C)/C=C\C(C)C1CCC2C3=CC=C4CC(O)CCC4(C)C3CCC21C` (stereo unspecified), the growth inhibition was -1% (inactive).

Turning to `O=C1Nc2ccc(Br)cc2C1=Nc1ccc2c(c1)OCO2`, the growth inhibition is -3% (inactive).

As for `CCCCOCn1c(=O)[nH]c(=O)c2cc(Br)ccc21`, the growth inhibition was -18% (inactive).

For the compound `Cc1ccc(S/C(=C\C(=O)O)c2ccccc2)cc1`, the growth inhibition is -7% (inactive).

Turning to `O=[N+]([O-])/C=C/c1cc(Cl)c(/C=C/[N+](=O)[O-])cc1Cl`, the growth inhibition is 32% (inactive).

For the compound `Cc1cc(S(=O)(=O)Nc2nnc3cnc4ccccc4n23)c(S)cc1Cl`, the growth inhibition was -3% (inactive).

On to `O=C(/C=C/c1cc(Cl)cc(Cl)c1O)c1cccc(O)c1`, for which the growth inhibition is 6% (inactive).

Turning to `NC1CCCCC1N.Nc1c(N=Nc2ccc(-c3ccc(N=Nc4cc(S(=O)(=O)[O-])c5ccccc5c4N)cc3)cc2)cc(S(=O)(=O)[O-])c2ccccc12.[OH3+].[OH3+].[Pt+4]`, the growth inhibition was -43% (inactive).

As to `COC(=O)CCC(NC(=S)N/N=C(\C)c1ccccn1)C(=O)OC` (stereo unspecified), the growth inhibition was -22% (inactive).

As to `NC(=O)C(=O)NNc1ccccc1`, the growth inhibition was 13% (inactive).

Turning to `COc1cc(C2SCC(=O)N2c2ccc(-c3ccc(-n4c(-c5ccccc5)nc5ccccc5c4=O)cc3)cc2)ccc1O` (stereo unspecified), the growth inhibition is -2% (inactive).

As for `COc1ccc(/C=C/c2sc3ccccc3[n+]2CCCCI)cc1OC`, the growth inhibition was -3% (inactive).

`Cc1c(C(C)C)cc(OCCO)cc1C(C)C`: the growth inhibition was -3% (inactive).

Consider `Cc1cc(NCCCCCCCCNc2cc(C)nc3cc(N)ccc23)c2ccc(N)cc2n1`, for which the growth inhibition was -41% (inactive).

`C=C(Cl)COC(=O)Nc1cccc(Cl)c1`: the growth inhibition was -1% (inactive).

For `CC(=O)OC1CC2C(C)(C)C(=O)C=C[C@]2(C)C2CCC3(C)C(=CCC3[C@H](CO)C[C@H](O)C(=O)C(C)(C)O)[C@]12C` (stereo partly specified), the growth inhibition was -17% (inactive).

Regarding `COc1ccc(/C=C/C(=O)c2ccccc2)cc1OC`, the growth inhibition was -15% (inactive).

For `COc1c(O)c(C=O)c(Br)c(C=O)c1O`, the growth inhibition was 5% (inactive).

Regarding `O=[N+]([O-])c1cc(Cl)cnc1Br`, the growth inhibition is 4% (inactive).

`Cc1ccc2c(c1)C1(SC(C)C(=O)N1c1ccc(Cl)cc1)C(=O)N2` (stereo unspecified): the growth inhibition is 5% (inactive).

For `COc1cc(CSc2ccc(O)cc2)cc(O)c1O`, the growth inhibition was 0% (inactive).

As to `Cc1ccc2c3ccc4c(c3n(C)c2c1)C(=O)C=CC4=O`, the growth inhibition is -16% (inactive).

Take `O=C(Nc1ccc(Cl)cc1)Nc1nnc2nc(C(C(=O)c3cccc([N+](=O)[O-])c3Cl)c3nc4nnc(NC(=O)Nc5ccc(Cl)cc5)n4[nH]c3=O)c(=O)[nH]n12`: the growth inhibition is 1% (inactive).

Consider `O=C(O)C1CC(c2ccccc2)=NN1c1ccccc1` (stereo unspecified), for which the growth inhibition was -56% (inactive).

In the case of `CCCCc1ccc(-n2c(C)c(COC(=O)NC)c(COC(=O)NC)c2C)cc1`, the growth inhibition was -44% (inactive).

Consider `CCC(=O)c1cc(C(=O)C(=S)SC)cc(C(=O)C(=S)SC)c1`, for which the growth inhibition was 17% (inactive).

As for `CCn1c(O)c(C=Nc2ccccc2)s/c1=N/Nc1nc(-c2ccccc2)cs1`, the growth inhibition was -1% (inactive).

`Cc1ccccc1N=C(NO)c1ccccc1`: the growth inhibition is -4% (inactive).

With `Cc1nc2ccccc2nc1NNc1ccccc1`, the growth inhibition was 9% (inactive).
